High-throughput results (PubChem BioAssay)
This is a sample that favours compounds with a hit; in the whole collection about 9.5% have one here.
Tau fluor cs: counter-screen for tau fibril formation inhibitors | tau K18 P301L Alexa594 fluorescence, heparin fibrillization | Potency, µM (doses to about 57.7 µM) | 280,000 compounds, 0.93% hits; also: nearly all actives have a fitted effect of over 55% in size
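Human tau K18 P301L (15 uM unlabeled, 0.24 uM Alexa 594-labeled) in 100 mM sodium acetate pH 7 with 20 uM heparin, 6 hr at 37 C. ThT 30 uM added, 1 hr ambient; Alexa 594 FP and total fluorescence read at 555/632 nm.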
Tau fibril ThT: inhibitors of human tau fibril formation, thioflavin T binding; recombinant tau K18 P301L, heparin-induced fibrillization, ThT fluorescence; Potency, µM (series often up to 57.4 µM), actives largely listed as inhibitors; 270,000 compounds, 2.1% hits; AID 1460; P10636; also: nearly all actives have a fitted effect of over 55% in size
Target sequence (P10636 561-689 P618L limits assumed): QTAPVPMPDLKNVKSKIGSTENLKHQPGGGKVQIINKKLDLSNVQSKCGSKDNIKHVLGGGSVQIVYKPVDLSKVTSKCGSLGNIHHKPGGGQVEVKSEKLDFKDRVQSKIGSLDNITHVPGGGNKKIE
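ThT emission at 510 nm, taken 1 hr after adding 30 uM dye, quantifies aggregates formed when 20 uM heparin acts on human tau K18 P301L for 6 hr at 37 C.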
HPGD inh: HPGD (human) dehydrogenase inhibition. Potency, µM, hits mostly inhibitors. purified HPGD, NADH fluorescence kinetic, PGE2 substrate. P15428. 150,000 compounds, 4.3% hits; active = well fitted inhibition curve with a large enough effect, not every such curve was filed as active; inconclusive = small, poorly fitted or top-dose-only effect, or another doubt; inactive = no such curve, though single readings can be large or run the other way
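NADH formation kinetics: reaction with 30 uM PGE2 and 1 mM NAD+ (final), 20 nM enzyme, Tris-HCl pH 8 with Tween 20, after 15 min compound preincubation at room temperature. Fluorescence change, last versus first of five reads.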
ALDH1A1 inh-1: blocks purified human ALDH1A1 activity; Purified ALDH1A1, NADH fluorescence, propionaldehyde substrate; P00352; 220,000 compounds, 7.3% hits; Potency, µM (series often up to 75.3 µM), hits mostly inhibitors; active = well fitted inhibition curve with a large enough effect, not every such curve was filed as active; inconclusive = small, poorly fitted or top-dose-only effect, or another doubt; inactive = no such curve, though single readings can be large or run the other way
NPSR antagonist: antagonists of human neuropeptide S receptor cAMP signaling. Q6W5P4. Potency, µM (top dose mostly 38.3 µM), usual class: inhibitors. CHO-NPSR cells, cAMP TR-FRET, antagonist mode. 220,000 compounds, 1% hits. AID 1461; also: nearly all actives have a fitted effect of over 50% in size
Target sequence (Q6W5P4 whole entry, looked up): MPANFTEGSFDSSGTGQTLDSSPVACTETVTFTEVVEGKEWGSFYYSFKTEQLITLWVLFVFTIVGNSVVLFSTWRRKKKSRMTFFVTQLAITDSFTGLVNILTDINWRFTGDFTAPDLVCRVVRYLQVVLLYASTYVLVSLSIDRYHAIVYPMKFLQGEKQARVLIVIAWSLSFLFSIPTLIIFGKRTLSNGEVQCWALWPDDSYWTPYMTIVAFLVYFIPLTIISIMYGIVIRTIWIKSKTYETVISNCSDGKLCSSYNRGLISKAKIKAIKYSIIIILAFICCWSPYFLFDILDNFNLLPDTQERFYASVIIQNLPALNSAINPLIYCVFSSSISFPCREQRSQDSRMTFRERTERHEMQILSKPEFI
Tau FP inhib: blocks human tau fibril formation measured by polarization; Potency, µM (titrated, usually from 57.7 µM), actives largely listed as inhibitors; P10636; 280,000 compounds, 0.39% hits; K18 P301L tau heparin fibrillization, Alexa594 FP, 6 h; also: nearly all actives have a fitted effect of over 55% in size
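Quantitative HTS format: compounds meet 15 uM recombinant K18 P301L tau and Alexa 594-tau tracer in 100 mM sodium acetate pH 7; 20 uM heparin triggers fibrillization at 37 C over 6 hr; FP gives the signal.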
ALDH1A1 inh-2: Blocks ALDH1A1 NADH production, follow-up; 90 compounds, 90% hits; AID 493210; purified ALDH1A1, NADH fluorescence, propionaldehyde/NAD+; shares compounds with ALDH1A1 inh-1; Potency, µM (doses to about 57.1 µM), hits mostly inhibitors; calls by dose curve
tau sediment: inhibitors of human tau fibrillization, sedimentation test. recombinant tau K18 P301L (four-repeat tau fragment), sedimentation SDS-PAGE densitometry. AID 1720. inhibition, % at 100 µM. shares compounds with Tau fibril ThT. 110 compounds, 50% hits; in the data active = inhibition above about 40%; inconclusive = no clear call, values can overlap the other calls; inactive = below about 18%
Numbers stand for hits; n = inactive; u = inconclusive; x = no result given; [ ] = another dose, or the depositor's remark. Unless noted, calls follow the shape of the dose curve; as a rule, active = well fitted curve in the direction sought with a large enough effect; inconclusive = small, poorly fitted or top-dose-only effect, or another doubt; inactive = no such curve, though single readings can be large; an effect the other way counts as inactive or inconclusive.

SMILES | Tau fluor cs | Tau fibril ThT | HPGD inh | ALDH1A1 inh-1 | NPSR antagonist | Tau FP inhib | ALDH1A1 inh-2 | others
COc1ccc(S(=O)(=O)NCc2ccccc2)cc1 | n | n | n | u | n | n | x
COc1ccccc1NC(=O)CCNS(=O)(=O)c1ccc2c(c1)CCN2C(=O)C1CC1 | n | n | x | x | x | n | x
COC(=O)c1ccc(Oc2nc3c(c(=O)n(C)c(=O)n3C)n2CCC(C)C)cc1 | n | n | n | 0.045µM | n | n | 0.1µM
Cc1ccnc(Sc2ccc([N+](=O)[O-])cn2)n1 | n | n | x | u | n | n | x
CN(Cc1ccccc1)Cc1nc2c(c(=O)n(C)c(=O)n2C)n1CCCc1ccccc1 | n | n | n | 0.71µM | u | n | 0.56µM
COCCn1c(=O)[nH]c(=O)c2c1nc(-c1cc(Br)c3c(c1)OCO3)n2Cc1ccccc1 | n | n | x | 0.11µM | n | n | 0.079µM
Cc1noc(C)c1-c1nc(NCCN2CCOCC2)c2ccccc2n1 | x | x | x | n | x | x | x
CCN(CC(=O)O)CC(=O)O | x | x | n | n[13.5 µM] | x | x | x
COc1ccccc1-n1cccc1C=O | n | n | x | n | n | n | x
CCOC(=O)N1CCN(Cc2nc3c(c(=O)n(C)c(=O)n3C)n2CCCc2ccccc2)CC1 | n | n | n | 0.63µM | n | n | 0.63µM
CC(Cc1ccccc1)C(=O)NCCc1c[nH]c2ccccc12 (centres undefined) | u | n | n | u | x | u | x
Cc1ccc(Sc2nc3c(c(=O)[nH]c(=O)n3C)n2CCc2ccccc2)cc1 | n | n | n | 0.63µM | n | n | 0.89µM
Cc1ccc(-c2cc(C(=O)N3CCN(S(=O)(=O)c4ccc(Br)cc4)CC3)[nH]n2)cc1C | n | u | x | x | x | n | x
CCOC(=O)c1c(NC(=O)CN2C(=O)CN(C)C2=O)sc(C)c1C | n | n | x | n | n | n | x
CCCN1C(=O)c2ccc(C(=O)Nc3cc(C)on3)cc2C1=O | n | n | n | 0.4µM | n | n | 0.79µM
CC(C)CN1C(=O)c2ccc(C(=O)Nc3nccs3)cc2C1=O | n | n | n | 0.45µM | n | n | 0.32µM
O=S(=O)(c1cccc(-c2n[nH]c(=S)n2C2CCCC2)c1)N1CCOCC1 | n | n | x | n | n | n | x
CCOC(=O)N1CCN(Cc2nc3c(c(=O)n(C)c(=O)n3C)n2CCC(C)C)CC1 | n | n | n | 0.22µM | n | n | 0.18µM
COc1ccc(C)cc1NC(=O)CN1CCN(S(=O)(=O)c2ccc(Cl)cc2)CC1 | n | n | n | 0.32µM | n | n | 0.14µM
CC(=O)NC1C(=O)N(CC(C)C)c2ccccc21 (centres undefined) | n | n | n | 0.04µM | n | n | 1µM
Cc1ccc(C(c2sc3nc(-c4ccco4)nn3c2O)N2CCOCC2)cc1 (centres undefined) | n | n | x | x | x | n | x
Cc1ccc(Cn2c(CN3CCN(C(=O)c4ccco4)CC3)nc3c2c(=O)n(C)c(=O)n3C)cc1 | n | n | n | 0.16µM | n | u | 0.5µM
COC(=O)[C@@]1(Cc2ccc(F)cc2)[C@H]2c3cc(C(=O)N4CCCC4)n(CCc4c[nH]c5ccc(OC)cc45)c3C[C@H]2CN1C(=O)c1ccccc1 | n | u | n | n | n | n | x
CCOC(=O)N1CCN(Cc2nc3c(c(=O)n(C)c(=O)n3C)n2Cc2ccccc2C)CC1 | n | n | n | 0.25µM | n | n | 0.35µM
CC(C)Cn1c(O)c(/C=C2\C=NN=C2c2ccccc2)sc1=S | n | n | n | n | n | 20µM | x | tau sediment=n
CCCN1C(=O)c2ccc(C(=O)Nc3nccs3)cc2C1=O | n | n | n | 0.28µM | n | n | 0.4µM
CCOc1cc(C2NC(=O)c3c(sc4c3CCN(C)C4)N2)ccc1OC(=O)c1ccccc1Cl (centres undefined) | n | u | x | x | x | n | x
